In all, about 69,000 compounds went through this assay and about 8,600 (12%) showed an effect of 50% or more. Only a selection was taken, and strong results are over-represented in it overall.

These results are taken from ChEMBL document CHEMBL4513216, “Probing the Open Global Health Chemical Diversity Library for Multistage-Active Starting Points for Next-Generation Antimalarials” (ACS Infect Dis, 2020).

The experiment relates to Plasmodium berghei. The experiment can be described thus: Screen against P. berghei liver stage (PbLuc), transformed with Luciferase, at 10uM. The experiment is classed as functional, HepG2. The note with it: tested at 10 uM.
For the compound `CCN1CC(C(=O)N2CCN(CCn3cccc3)CC2)CCC1=O` (stereo not given), the INHIBITION turned out to be 6.69%.
Regarding `O=C(C1CCC1)N1CCCC(c2ccnc(Nc3cnccn3)n2)C1` (stereo not given), the INHIBITION is reported as -14.1%.
With `Cc1nc(C)n(CC2CCCN(CC(=O)NC3CCOCC3)C2)n1` (stereo not given) the figure was -17%.
With `COCCc1ncc(-c2c(C#N)c(N)nc3c2CCc2[nH]ccc2-3)cn1` the figure was 27.9%; with `Cc1c(C(C)NC(=O)Nc2ccc(F)c(F)c2)cnn1C` (stereo not given), 6.26%; with `C=C(C)Cn1nnc(C2(NC(=O)c3ccccc3)CCCC2)n1`, 71.2%.
With `Cc1nn(CCO)c(C)c1CNCc1cccnc1N(C)C` the figure was 19.2%; with `CN(Cc1cn2ccccc2n1)C1CCCN(c2cccnn2)C1` (stereo not given), 16.7%; with `Cc1ccc(C(=O)N2CCC3(CC2)CCN(CCN(C)C)C3=O)cn1`, 28.2%.
Take `CCOC1CC2(CCN(Cc3cccn3C)CC2)C1`: the INHIBITION was 29%.
With `O=C1C(NS(=O)(=O)c2ccc(F)c(F)c2)CCN1Cc1ccccc1` (stereo not given) the figure was 21.5%; with `c1cncc(CN(CCCn2ccnc2)CC2CCOC2)c1` (stereo not given), 44.8%.
With `Cc1nc(CN2C[C@@H]3CCCO[C@@H]3[C@H](NC(=O)CC3CC3)C2)cs1` the figure was 47.9%; with `O=S(=O)(C1CC1)N1CCC2(COCc3cnc(NCC4CC4)nc32)C1` (stereo not given), 57.4%.
Take `Cc1nc(C)c(S(=O)(=O)NC(=O)c2sccc2C)s1`: the INHIBITION was found to be 51.5%.
With `Cc1cc(CN[C@H](C(N)=O)[C@@H](C)O)c(C)s1` the figure was 38.7%.
With `C[C@@H]1CN(C(=O)C2(Cn3cccn3)CC2)C[C@@]1(O)C1CCC1` the figure was 9.845%; with `CCN1CCN(C(C)CNC(=O)Nc2cnn(CC)c2)CC1` (stereo not given), 44.1%.
For `Cc1occc1-c1nc(NC2CCCC2)ncc1-c1ccccn1`, the INHIBITION was 62.9%.
With `Cc1cscc1C(=O)N1CCCC1CC(=O)c1cnn(C)c1` (stereo not given) the figure was 12.7%.
With `Cc1ccc([C@]2(O)CC[C@H]3CN(Cc4cccc(F)c4F)C[C@H]32)nc1` the figure was 15.9%.
With `FC(F)(F)c1cc(N2CCc3ncnc(NC4CC4)c3CC2)ncn1` the figure was -31.6%; with `O=S(=O)(Cc1ccccc1)N1CCCn2cnc(CN3CCCC3)c2C1`, -17.7%.
As to `O=C(NC1CCC1)[C@@H]1CC[C@@H]2[C@@H](CCN2CCc2ccccc2)O1`, the INHIBITION amounted to 42.1%.
With `CC(=O)NCCNC(=O)c1sc(-c2ccc(Cl)cc2)nc1C` the figure was -14.75%; with `COc1ccc(C)cc1CCNS(=O)(=O)c1ccc2c(c1)CCC(=O)N2`, 56.3%; with `COc1cccc2c1OCCCN(c1nc(N)nc3c1CCNC3)C2`, 27.6%.
With `CC(C)c1cccc(NC(=O)Cn2c(=O)n(C)c(=O)c3sccc32)c1` the figure was 74.7%; with `CC(C)Cc1noc(CN2CCN(S(C)(=O)=O)CC2)n1`, 32.78%; with `CCc1ccc(C(=O)N2CCCC(n3nc(C)nc3C)C2)o1` (stereo not given), 33.73%.
